The record followed here is PubChem BioAssay AID463115 (University of Pittsburgh Molecular Library Screening Center, 2010).

The structures appear in SMILES notation. Among all 220,000 compounds or so, about 130 (0.059%) were called active. Rule as the data show it: active = inhibition above about 25%; inactive = the rest. Shown is part of a subset that was picked to be rich in actives.

Furin (Homo sapiens), sequence (P09958 108-714 limits assumed): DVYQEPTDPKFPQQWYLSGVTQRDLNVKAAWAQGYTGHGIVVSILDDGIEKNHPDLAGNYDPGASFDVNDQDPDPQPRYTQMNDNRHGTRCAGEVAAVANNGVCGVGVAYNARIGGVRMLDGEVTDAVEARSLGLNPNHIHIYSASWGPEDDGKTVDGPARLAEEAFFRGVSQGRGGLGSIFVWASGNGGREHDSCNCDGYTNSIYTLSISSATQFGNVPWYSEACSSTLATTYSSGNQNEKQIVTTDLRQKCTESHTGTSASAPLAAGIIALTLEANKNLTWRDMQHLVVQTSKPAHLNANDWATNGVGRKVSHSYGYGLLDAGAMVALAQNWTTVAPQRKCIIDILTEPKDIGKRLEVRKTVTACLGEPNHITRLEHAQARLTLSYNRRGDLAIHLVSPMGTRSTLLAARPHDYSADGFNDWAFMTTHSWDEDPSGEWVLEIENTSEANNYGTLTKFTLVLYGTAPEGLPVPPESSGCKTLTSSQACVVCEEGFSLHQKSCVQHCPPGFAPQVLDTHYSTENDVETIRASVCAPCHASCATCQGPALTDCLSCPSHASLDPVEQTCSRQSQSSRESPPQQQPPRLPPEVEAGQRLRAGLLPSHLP

The test concerns the target Furin (Homo sapiens) (UniProt P09958). Put plainly: furin protease activity blockers – biochemical, fluorescence intensity, primary screen (AID 463115). The conditions noted are these: purified furin, fluorogenic substrate cleavage, active compounds read high; at 30 µM unless noted.
Turning to `OCCC1CN(Cc2cccn2-c2nccs2)CCN1CCc1ccccc1` (stereo unspecified), the inhibition – broadly, the relative decrease from the control value, in per cent – was -12.8% (inactive). Next, `CC(C)C(=O)NCc1cc(-c2ccc(Cl)cc2)no1`: 2.24% (inactive). Next, `C/C=C/C(=O)Nc1ccc(N2CCN(c3ccc(C(F)(F)F)cn3)CC2)nc1`: -27.8% (inactive). Under `Cc1cccc(-n2c(SCC(=O)Nc3cccc(S(=O)(=O)NC4=NCCCCC4)c3)nc3ccccc3c2=O)c1C` stands -12.8% (inactive).

With `COCCN1C(=O)N[C@@H](CCc2ccccc2)[C@H](C(C)=O)[C@H]1C`, the inhibition is -15.4% (inactive). Under `CC(=O)c1sc(NC(=O)c2ccc(C)cc2)nc1C` stands 26.4% [at 20 µM] (active). As to `CCn1c(-c2cccnc2Cl)nc2cc(C)c(C)cc21`, the inhibition is -16.4% (inactive).

On to `CCC(=O)N(Cc1cc2ccccc2[nH]c1=O)c1ccc(OC)cc1`, for which the inhibition is -11.6% (inactive). Next, `CCOC(=O)c1nnn2c1nc(N1CCN(c3ccccc3)CC1)c1ccccc12`: -23.3% (inactive); `CCOc1ccc(NC(=S)NC(=O)/C=C/c2ccc(OC)cc2)c([N+](=O)[O-])c1`: -14.6% (inactive); `COc1ccc([N+](=O)[O-])cc1NC(=O)COC(=O)/C=C/c1ccco1`: -30.9% (inactive). On to `CCOc1ccc(N2C(=O)/C(=C/c3ccc(C)o3)N(C)C2=S)cc1`, for which the inhibition is 3.15% (inactive). For the compound `O=C1N=C(N2CCc3ccccc3C2)S/C1=C\c1ccc(O)cc1`, the inhibition is -5.76% (inactive). Next, `O=C(NC1CCN(Cc2ccccc2)CC1)c1c(F)cccc1F`: -12.2% (inactive). With `Cn1c(SCC(=O)c2ccc(F)cc2)nnc1-c1ccccn1`, the inhibition is -22.4% (inactive).

Take `CC(C)C(O)C1CCN(Cc2nc(Cc3ccccc3Cl)no2)CC1` (stereo unspecified): the inhibition is -21.2% (inactive). Next, `CC(C)(C)NC(=O)NC(=O)COC(=O)Cc1ccc(Cl)cc1Cl`: -11.5% (inactive). Under `CC(NC(=O)Nc1ccccc1)C(c1cccs1)N1CCN(c2ccccc2)CC1` (stereo unspecified) stands -13.8% (inactive); under `Cc1cc(C)n(-c2nnc(C)n2NC(=O)c2cccc(Cl)c2)n1`, -15.9% [at 20 µM] (inactive); under `Cc1ccc(-n2nc3cc(C)c(NC(=O)c4cccnc4)cc3n2)cc1`, 34.8% [at 20 µM] (active).

In the case of `CCC(=O)Nc1nc2ccccc2n1Cc1ccccc1C`, the inhibition is -19.3% (inactive). Next, `C/C(=N\Nc1nc2ccccc2[nH]1)c1cccs1`: -12.4% (inactive).

As for `COC(=O)CCc1sc(Nc2ccc(Br)cc2)nc1-c1ccc(OC)cc1`, the inhibition is -10.8% (inactive).

On to `COc1cc(/C=N\NC(=O)c2nonc2N)c(OC)cc1Br`, for which the inhibition was -19.8% (inactive). Under `O=C(Nc1cnn(Cc2ccc(Cl)cc2)c1)C1CCCC1` stands -14.4% [at 20 µM] (inactive); under `NNC(=O)c1cnn(-c2ccccc2)c1C(F)(F)F`, -29% (inactive); under `CSc1ccccc1-c1nnc(-c2ccc(Cl)cc2)o1`, -17.9% [at 20 µM] (inactive). Next, `CCOC(=O)/C(=C\c1ccc([N+](=O)[O-])cc1)C(=O)c1cc(C(C)=O)c(Nc2ccccc2)s1`: -2.4% (inactive); `CC(CC(=O)O)CC(=O)NNC(=O)c1cccc(Br)c1` (stereo unspecified): 4.22% (inactive). Under `Cc1ccc(C(=O)NC(=S)Nc2ccc3[nH]c(=O)[nH]c3c2)cc1C` stands -13.7% (inactive). For `O=C(CSc1nc2ccc([N+](=O)[O-])cc2[nH]1)c1ccc(Cl)cc1`, the inhibition was -10.5% (inactive). Under `C=C(C)Cn1c(C)cc(C)c(S(=O)(=O)c2ccccc2C)c1=O` stands 5.86% [at 20 µM] (inactive); under `CC1CCCC(C)N1/N=C/c1ccccc1OC(F)F` (stereo unspecified), -34.3% (inactive). For `Cn1c(SCC(=O)Nc2ccc(Cl)cc2)nc(O)cc1=O`, the inhibition was -15% (inactive). For `CCCc1c(C(=O)O)cnn1-c1ccc(Cl)cc1`, the inhibition is -33.8% (inactive). Under `CC(C)(C)c1nc2ccccc2c(=O)n1N1C(=O)c2ccccc2C1=O` stands -15.6% [at 20 µM] (inactive). Next, `C=CC(COCc1ccccc1)N(Cc1ccccc1)S(=O)(=O)c1ccccc1Br` (stereo unspecified): -14.6% (inactive); `O=C(O)/C(=C/c1cccnc1)NC(=O)c1ccccc1`: -17.1% (inactive). Under `Cc1ccc(NC(=S)N(CCN(C)C)Cc2cccs2)cc1C` stands -9.92% (inactive). Regarding `O=C(O)Cc1csc(NC(=O)CSc2nnnn2-c2ccc(O)cc2)n1`, the inhibition is -27.1% (inactive). As for `CC(C)(O)C#Cc1ncc(C(F)(F)F)cc1Cl`, the inhibition is -28.4% (inactive).

As for `C=CCn1c(C(C)NC(=O)CC)nc2ccccc21` (stereo unspecified), the inhibition was -10.5% [at 20 µM] (inactive). Turning to `Cn1c(=O)c2c(ncn2CC(COCc2ccccc2Cl)OCc2ccccc2Cl)n(C)c1=O` (stereo unspecified), the inhibition is -9.34% [at 20 µM] (inactive). Next, `CC(C)CCN1CCN(Cc2ccc(C(F)(F)F)cc2)CC1CCO` (stereo unspecified): -11.2% (inactive). Under `CNC(=O)c1[nH]cnc1C(=O)N[C@@H](CC(C)C)C(=O)OCc1ccccc1` stands -29.8% (inactive); under `CCCCc1ccc(NC(=S)N2CCCC(CO)C2)cc1` (stereo unspecified), -6.03% (inactive). In the case of `COc1ccc(NC(=O)C(NC(C)=O)C(=O)NCc2ccccc2Cl)cc1` (stereo unspecified), the inhibition was -24.7% [at 20 µM] (inactive). Turning to `COc1cccc(OCc2cc(/C=N/NC(=O)c3nc(Cl)c(Cl)c(N)c3Cl)ccc2OC)c1`, the inhibition was -20.2% [at 20 µM] (inactive). Under `CN(C)c1ccc(/C=N/NC(=O)C(O)c2ccc(Br)cc2)cc1` (stereo unspecified) stands -19% (inactive); under `COc1ccc(NS(=O)(=O)c2ccc(Oc3c(C#N)cccc3C#N)cc2)cc1`, -15.9% (inactive); under `C=C(C)C1CC=C(C)/C(=N/NC(=O)CCCNc2cccc(C)c2)C1` (stereo unspecified), -8.06% (inactive). Next, `CCC(=O)NC(Nc1nc2ccc(C)cc2s1)(C(=O)OC)C(F)(F)F` (stereo unspecified): -11.3% [at 20 µM] (inactive); `Cc1ccc(N(C(=O)Cc2cccs2)C2C=CS(=O)(=O)C2)cc1Cl` (stereo unspecified): -2.17% (inactive). Next, `O=C(/C=C/c1ccccc1)Nc1nnc(SCC(=O)c2ccc3ccccc3c2)s1`: -20.8% (inactive); `CC1=NN(C(=O)Cc2ccc(C)cc2)C(O)(c2cccnc2)C1` (stereo unspecified): -14% [at 20 µM] (inactive); `O=C(NN1C(=O)C2C(C1=O)C1C=CC2C12CC2)c1ccccc1Cl` (stereo unspecified): -7.61% (inactive).
